# Reference: the supplement of paper PMC8728848
# About 410 targets per protein were measured; listed, in parts, are those with the strongest signals and a random draw of the rest.
# B1: Cohesin-hMARCO (Homo sapiens) (protein)
# chain: LDDLDAVRIKVDTVNAKPGDTVRIPVRFSGIPSKGIANCDFVYSYDPNVLEIIEIEPGDIIVDPNPDKSFDTAVYPDRKIIVFLFAEDSGTGAYAITKDGVFATIVAKVKEGAPNGLSVIKFVEVGGFANNDLVEQKTQFFDGGANVGDTTEPATPTTPVTTPTTTDDLDAASVRIVGSSNRGRAEVYYSGTWGTICDDEWQNSDAIVFCRMLGYSKGRALYKVGAGTGQIWLDNVQCRGTESTLWSCTKNSWGHHDCSHEEDAGVECSVHHHHHH
# Tests used:
# Test in all cases: glycan array binding signal (z-score within array); higher = stronger binding
# Conditions in all cases: glycan notation: IUPAC condensed, linker removed
# GalNAc(b1-3)Gal = target: GalNAc(b1-3)Gal
# In short: (§1)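 Columns mapping to the same glycan were averaged after glycan names were converted to IUPAC-condensed notation. The data come from 3228 arrays in the Consortium for Functional Glycomics database, limited to those with an available protein sequence. Binding is reported as a within-array Z-score averaged across arrays of one protein sequence and across linkers.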
# Glc(a1-4)Glc = target: Glc(a1-4)Glc
# In short: as §1
# [1] = target: GlcNAc(a1-4)Gal(b1-4)GalNAc
# In short: as §1
# [2] = target: GlcNAc(a1-4)Gal(b1-4)GlcNAc(b1-3)Gal(b1-4)[Fuc(a1-3)]GlcNAc(b1-3)Gal(b1-4)[Fuc(a1-3)]GlcNAc
# In short: as §1
# [3] = target: GlcNAc(b1-2)Man(a1-3)[GlcNAc(b1-2)Man(a1-6)]Man(b1-4)GlcNAc(b1-4)GlcNAc
# In short: as §1
# [4] = target: GlcNAc(b1-3)Gal(b1-4)GlcNAc(b1-3)Gal(b1-4)GlcNAc(b1-2)Man(a1-3)[GlcNAc(b1-3)Gal(b1-4)GlcNAc(b1-3)Gal(b1-4)GlcNAc(b1-2)Man(a1-6)]Man(b1-4)GlcNAc(b1-4)[Fuc(a1-6)]GlcNAc
# In short: as §1
# [5] = target: GlcNAc(b1-3)Gal(b1-4)GlcNAc(b1-6)[GlcNAc(b1-3)Gal(b1-3)]GalNAc
# In short: as §1
# GlcNAc(b1-3)GalNAc = target: GlcNAc(b1-3)GalNAc
# In short: as §1
# [6] = target: Man(a1-2)Man(a1-2)Man(a1-3)Man
# In short: as §1
# [7] = target: Man(a1-2)Man(a1-6)[Man(a1-3)]Man(a1-6)[Man(a1-2)Man(a1-2)Man(a1-3)]Man
# In short: as §1
# [8] = target: Man(a1-3)[Man(a1-6)]Man(b1-4)GlcNAc(b1-4)[Fuc(a1-6)]GlcNAc
# In short: as §1
# Man(a1-6)Man = target: Man(a1-6)Man
# In short: as §1
# [9] = target: Neu5Ac(a2-3)Gal(b1-3)GlcNAc6S
# In short: as §1
# [10] = target: Neu5Ac(a2-3)Gal(b1-3)[Neu5Ac(a2-6)]GalNAc
# In short: as §1
# Neu5Ac(a2-3)Gal(b1-4)Glc = target: Neu5Ac(a2-3)Gal(b1-4)Glc
# In short: as §1
# [11] = target: Neu5Ac(a2-3)Gal(b1-4)GlcNAc(b1-2)Man
# In short: as §1
# [12] = target: Neu5Ac(a2-3)Gal(b1-4)GlcNAc(b1-2)[Neu5Ac(a2-3)Gal(b1-4)GlcNAc(b1-4)]Man(a1-3)[GlcNAc(b1-4)][Neu5Ac(a2-3)Gal(b1-4)GlcNAc(b1-2)[Neu5Ac(a2-3)Gal(b1-4)GlcNAc(b1-6)]Man(a1-6)]Man(b1-4)GlcNAc(b1-4)GlcNAc
# In short: as §1
# [13] = target: Neu5Ac(a2-3)Gal(b1-4)GlcNAc(b1-3)Gal(b1-4)GlcNAc
# In short: as §1
# [14] = target: Neu5Ac(a2-3)Gal(b1-4)GlcNAc(b1-3)Gal(b1-4)GlcNAc(b1-6)[Gal(b1-3)]GalNAc
# In short: as §1
# [15] = target: Neu5Ac(a2-3)Gal(b1-4)GlcNAc(b1-6)[Gal(b1-3)]GalNAc
# In short: as §1
# [16] = target: Neu5Ac(a2-3)Gal(b1-4)[Fuc(a1-3)]GlcNAc(b1-3)Gal(b1-4)[Fuc(a1-3)]GlcNAc(b1-3)Gal(b1-4)[Fuc(a1-3)]GlcNAc
# In short: as §1
# Neu5Ac(a2-6)Gal(b1-4)Glc = target: Neu5Ac(a2-6)Gal(b1-4)Glc
# In short: as §1
# [17] = target: Neu5Ac9Ac(a2-3)Gal(b1-3)GlcNAc
# In short: as §1
# [18] = target: Neu5Gc(a2-3)Gal(b1-4)GlcNAc(b1-3)Gal(b1-4)GlcNAc(b1-2)Man(a1-3)[Neu5Gc(a2-3)Gal(b1-4)GlcNAc(b1-3)Gal(b1-4)GlcNAc(b1-2)Man(a1-6)]Man(b1-4)GlcNAc(b1-4)GlcNAc
# In short: as §1
binder,measurement,setting,value
B1,glycan array binding signal (z-score),GalNAc(b1-3)Gal,3.14
same,glycan array binding signal (z-score),Glc(a1-4)Glc,-0.037
same,glycan array binding signal (z-score),[1],-0.39
same,glycan array binding signal (z-score),[2],-0.104
same,glycan array binding signal (z-score),[3],-0.381
same,glycan array binding signal (z-score),[4],-0.453
same,glycan array binding signal (z-score),[5],-0.586
same,glycan array binding signal (z-score),GlcNAc(b1-3)GalNAc,-0.3
same,glycan array binding signal (z-score),[6],3.08
same,glycan array binding signal (z-score),[7],-0.013
same,glycan array binding signal (z-score),[8],-0.571
same,glycan array binding signal (z-score),Man(a1-6)Man,3.28
same,glycan array binding signal (z-score),[9],0.039
same,glycan array binding signal (z-score),[10],-0.255
same,glycan array binding signal (z-score),Neu5Ac(a2-3)Gal(b1-4)Glc,-0.436
same,glycan array binding signal (z-score),[11],0.296
same,glycan array binding signal (z-score),[12],-0.288
same,glycan array binding signal (z-score),[13],-0.514
same,glycan array binding signal (z-score),[14],-0.369
same,glycan array binding signal (z-score),[15],-0.481
same,glycan array binding signal (z-score),[16],-0.404
same,glycan array binding signal (z-score),Neu5Ac(a2-6)Gal(b1-4)Glc,-0.411
same,glycan array binding signal (z-score),[17],4.33
same,glycan array binding signal (z-score),[18],0.016
